Assay results as given in PubChem BioAssay AID652054 (National Center for Advancing Translational Sciences (NCATS), 2013).
The whole screen tested about 360,000 compounds, of which about 9,100 (2.5%) were called active. Another 4% or so got no clear call; they are omitted. The full list was thinned out, with actives kept by preference. Values without a mark were called inactive. Rule as the data show it: active = max response below about -50%; inconclusive = no clear call, values can overlap the other calls; inactive = above that.

Target: D(3) dopamine receptor (Homo sapiens) (UniProt P35462)
Test: qHTS of D3 Dopamine Receptor Antagonist: qHTS
Details: D3R cells, DiscoveRx beta-arrestin luminescence, antagonist mode; hits give low values
Outline: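 Cells expressing the human receptor were seeded at 1500 cells/well, incubated overnight at 37 degrees C in 5% CO2, then exposed to library compounds with dopamine controls for 90 minutes at 37 degrees C before luminescent detection.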
% is scaled to controls: 0 for no effect and ±100 for the full control effect.

D(3) dopamine receptor (Homo sapiens), sequence (P35462 whole entry, looked up): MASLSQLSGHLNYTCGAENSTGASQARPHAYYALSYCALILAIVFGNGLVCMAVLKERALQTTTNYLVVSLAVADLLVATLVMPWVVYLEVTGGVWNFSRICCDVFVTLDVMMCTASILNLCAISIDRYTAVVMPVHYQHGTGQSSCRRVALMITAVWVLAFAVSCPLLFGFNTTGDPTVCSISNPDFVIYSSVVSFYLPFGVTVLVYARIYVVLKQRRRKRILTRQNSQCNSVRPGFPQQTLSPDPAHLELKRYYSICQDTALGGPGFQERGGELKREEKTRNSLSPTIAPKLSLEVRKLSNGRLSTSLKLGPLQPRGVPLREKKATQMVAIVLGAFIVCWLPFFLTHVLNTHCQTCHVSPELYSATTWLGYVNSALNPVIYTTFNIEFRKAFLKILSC

| SMILES | max response, negative = inhibition |
| --- | --- |
| OC(c1ccc(F)cc1)c1ncc(-c2cccc(C(F)(F)F)c2)[nH]1 (stereo unspecified) | 4.48% |
| Cc1c(Cl)cccc1NC(=O)NCc1ccc(C)n1C | 13.8% |
| COc1cc(=O)[nH]c(=O)n1C(=O)Cc1ccccc1 | -54.3% (active) |
| CCOc1ccc(NC(=O)N2CC=C(n3c(=O)[nH]c4ccccc43)CC2)cc1 | -51.2% (active) |
| C[C@H](NC(=O)[C@@H]1CCCN1C(=O)[C@@H]1CCCN1C(=O)c1ccccc1)c1ccccc1 | -14.2% |
| COC(=O)C1(C(=O)OC)C/C=C\CN(S(=O)(=O)c2ccccc2[N+](=O)[O-])CCC1 | 25.7% |
| CSc1ccc(CN2CCC2(C)C(=O)Nc2ccc(C)c(O)c2)cc1 (stereo unspecified) | 51.8% |
| C[C@@H]1CCCCO[C@H](CN(C)Cc2ccccc2)[C@@H](C)CN([C@H](C)CO)C(=O)c2cc(NS(=O)(=O)c3ccc(Cl)cc3)ccc2O1 | -0.783% |
| COc1ccc(-c2nc3ccc(Br)cn3c2Cc2ccc(C)cc2)cc1OC | 33.3% |
| CC1CCc2sc(C(=O)NCC(c3ccco3)N3CCCCC3)cc2C1 (stereo unspecified) | -82.1% (active) |
| Cc1ccc(S(=O)(=O)N2CCN(C)CC2)cc1 | 7.28% |
| Cc1cc(=O)oc2cc(NC(=O)C(C)Oc3ccccc3)ccc12 (stereo unspecified) | 18.8% |
| O=C(Nc1ccc(F)cc1)C(CCc1ccccc1)N1CCN(CC(=O)N2CCCC2)CC1 (stereo unspecified) | -21.4% |
| O=C(Nc1cc(F)ccc1F)c1ccc2c(=O)n3c(nc2c1)CCC3 | 8.55% |
| Nc1ccc2[nH]c(=S)sc2c1 | -18.8% |
| CCOc1ccc(CCN2C(=S)N([C@@H](CC(C)C)CN3CCC[C@@H]3CN3C(=S)NC[C@@H]3Cc3ccc(O)cc3)C[C@@H]2CC(C)C)cc1 | 21.8% |
| COCCCNc1nc2ccccc2nc1NS(=O)(=O)c1ccc(F)cc1 | 0.291% |
| COc1ccc(N2c3ccccc3CN(Cc3ccccc3)[C@@H](C)[C@H]2Cc2ccc(-c3ccccc3)cc2)cc1 | 9.42% |
| Cc1ccc(-c2cnc(C(O)c3cc(Cl)cc(Cl)c3)[nH]2)cc1 (stereo unspecified) | 17.6% |
| Cc1nc(Nc2ccc(S(=O)(=O)N3CCCC3)cc2)c2nnn(Cc3ccccc3)c2n1 | -69.4% (active) |
| O=C(CCCN1CCc2[nH]c3ccc(F)cc3c2C1)c1ccc(F)cc1 | -89.2% (active) |
| O=C(/C=C/c1ccc(Cl)c([N+](=O)[O-])c1)c1ccc(O)cc1 | -79.6% (active) |
| CN(Cc1ccccc1)C(=O)CCC1CCN(C(=O)c2ccco2)CC1 | 13.8% |
| O=C(C(c1ccccc1)c1ccccc1)N1CCN(CC(O)COc2ccccc2)CC1 (stereo unspecified) | -23.3% |
| O=C(CSc1nnnn1-c1ccccc1)NCc1ccco1 | -1.61% |
| C[C@H]1CN([C@@H](C)CO)C(=O)CCCn2nncc2CO[C@@H]1CN(C)S(=O)(=O)c1cccc(C#N)c1 | 12.3% |
